From PubChem BioAssay
Sampled rows, rich in hits. Any-hit rate of the full collection: about 19%.
HT1080-NT tox: kills 2HG-producing HT-1080-NT fibrosarcoma cells | 1.6% of 360,000 active | Potency, µM (series often up to 46.1 µM), for the others: top-dose activity, negative = less viability, usual class: cytotoxic | HT-1080-NT fibrosarcoma viability, CellTiter-Glo ATP luminescence, 48 h;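 further: NT is the 2HG producing partner of a matched IDH1 knockdown line; potency means the concentration at half of the fitted maximal effect; 0% = DMSO-treated cells and -100% = media-only wells without cells; nearly all actives have a fitted effect of over 55% in size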
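Compounds were tested in concentration-response format on HT-1080-NT cells for 48 hours at 37 degrees C. Cell viability came from CellTiter-Glo luminescence; curves were classified by r2, response magnitude and activity.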
IL-1B inflam inh: inhibitors of inflammasome signaling (IL-1 beta secretion); THP-1 LPS/ATP IL-1B secretion, AlphaLISA, 16 h; hits give low values; activity change, % at 57.5 µM; 4.7% of 360,000 active; AID 743279; in the data active means activity change below about -50%; inconclusive means mostly about -30% to -49%
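THP-1 cells pretreated 1 hr with compounds (up to 57.5 uM final), then stimulated with LPS (250 ng/mL final) plus ATP (1.25 mM final); secreted IL-1B measured by AlphaLISA after 16 hr, decreased signal indicating inhibition.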
TDP1 cell noCPT: qHTS for Inhibitors of human tyrosyl-DNA phosphodiesterase 1 (TDP1): qHTS in cells in absence of CPT; DT40 Tdp1-/- hTDP1 cells, no CPT, ATP luminescence, 48 h; Potency, µM (titrated, usually from 46.2 µM), for the others: at the top dose activity change, negative = growth inhibition, actives largely listed as inhibitors; 15% of 420,000 active; AID 686978, 2013; further: potency means the concentration at half of the fitted maximal effect; nearly all actives have a fitted effect of over 55% in size
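Camptothecin absent (DMSO only). Human TDP1-complemented DT40 knockout cells, 400 cells/well, 37 °C for minimum 48 hr; ATP measured via CellTiter-Glo, 30 min dark incubation, luminescence.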
TDP1 cell CPT: growth inhibition of DT40 Tdp1-/-;hTDP1 cells with camptothecin (screen for TDP1 inhibitors) | chicken DT40 Tdp1-/-;hTDP1 cells + 20 nM CPT, ATP luminescence, 48 h | Potency, µM (series often up to 46.2 µM), for inactives: at the highest dose activity change, negative = growth inhibition, most hits filed as inhibitors | 12% of 420,000 active | AID 686979; further: potency means the concentration at half of the fitted maximal effect; nearly all actives have a fitted effect of over 55% in size
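Chicken DT40 Tdp1-/- cells complemented with human TDP1, 400 cells/well, exposed to compounds plus 20 nM camptothecin for at least 48 h at 37 C; viability read as ATP content by CellTiter-Glo luminescence.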
HT1080 IDH1KD tx: kills HT-1080 cells with IDH1 knockdown | Potency, µM (top dose mostly 46.1 µM), inactives show at the top dose activity, negative = toxicity, usual class: cytotoxic | HT-1080 IDH1 knockdown viability, ATP luminescence, 48 h | 2% of 360,000 active;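 further: potency means the concentration at half of the fitted maximal effect; 0% = DMSO wells and -100% = cell-free medium wells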
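Knockdown cells (IDH1KD HT-1080) received compounds 2 h after plating at 750 cells/well and were kept 48 h at 37 °C in 5% FBS RPMI. A CellTiter-Glo luminescence read gave % activity for curve fitting.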
An asterisk follows results filed as active; ? = inconclusive; · = not tested or not shown; ! = not active in a repeat; [ ] = dose if it differs, or a comment. Unless noted, the call rests on the fitted dose curve; in most records, active means well fitted curve in the direction sought with a large enough effect; inconclusive means small, poorly fitted or top-dose-only effect, or another doubt; inactive means no such curve, though single readings can be large; an effect the other way counts as inactive or inconclusive. Unless noted, on the % scale 0 is the no-effect control and ±100 the full control effect.

SMILES | HT1080-NT tox | IL-1B inflam inh | TDP1 cell noCPT | TDP1 cell CPT | HT1080 IDH1KD tx
O=C(NNC(=O)c1ncc(Cl)c(Cl)c1Cl)c1ccc(F)cc1 | -14.4% | 21.2 | ? | ? | -11.1%
COC(=O)c1ccccc1C(=O)N(Cc1cccnc1)CC1CCCN(C2CCCCC2)C1 (stereo unspecified) | 4.2% | 23.6 | -7.4% | -16.6% | 6.7%
O=C(NCCN1CCCCC1)c1cc(COc2c(F)cccc2F)on1 | -1.8% | -4.0 | 11.5% | -25.3% | 7.3%
Cc1cccnc1C(NC(=O)C1CCN(CCOc2ccc(Cl)cc2Cl)CC1)c1ccc(Cl)cc1 (stereo unspecified) | -0.3% | ? | 7.31µM* | 11.6µM* | 7.8%
COc1cc(OC)c(OC)cc1CNc1sc2c(c1C(=O)Nc1ccccc1OC)CCC2 | · | · | 20.6µM* | 20.6µM* | ·
Cc1ccc(C(=O)C(C)Sc2nnc(N)s2)cc1 (stereo unspecified) | -0.4% | 4.3 | -19.5% | 6.1% | 8.6%
NC(=O)C1CCN(c2nc3c(S(=O)(=O)c4ccccc4)nnn3c3ccccc23)CC1 | -4.7% | -20.9 | ? | ? | -2.8%
Cc1ccccc1C(=O)N/N=C1\SCC(=O)N1Cc1ccco1 | -25.6% | 26.8 | -4.6% | 5.6% | 0.6%
CCOC(=O)C(=CNc1ccc2c(c1)CCN2C(C)=O)C(=O)OCC | -0.5% | -8.7 | 7.31µM* | 20.6µM* | 7.1%
COc1ccc(CCC(C)NC2C3CC4CC(C3)CC2C4)cc1 (stereo unspecified) | -13.1%[9.24 µM] | ? | ? | ? | ?
CSc1ccc(CN(C)C(=O)C23CC4CC(CC(Cl)(C4)C2)C3)cc1 | -17.0% | ? | ? | ? | -10.8%
COCCNC(=O)C1(C)CCN(C(=O)c2sc(-c3ccccc3)nc2C)C1 (stereo unspecified) | 17.5% | 0.0 | -6.6% | -6.3% | 24.9%
O=C(CN1Cc2ccccc2OC(c2ccsc2)C1)N1CCC(c2nc3ccccc3[nH]2)CC1 (stereo unspecified) | · | · | ? | 3.5%[9.04 µM] | ·
CCOC(=O)C1(CCCc2ccccc2)CCN(C(=O)CCC2=NNC(=O)CC2)CC1 | 4.9% | 3.4 | -18.3% | -18.1% | 1.2%
COc1ccc(-c2n(CC(=O)OC3CC(C)CCC3C(C)C)c3ccccc3[n+]2C)cc1 (stereo unspecified) | 6.51µM* | -200.7* | 0.411µM* | 0.461µM* | 5.8µM*
COc1cccc(NC(=O)CSC2=NN3CCCC(=O)N=C3S2)c1 | -1.8% | 73.9 | ? | -2.0% | -15.7%
CC(C)(C)n1nc2c(c1NC(=O)COc1ccc(F)cc1)CS(=O)(=O)C2 | -12.6% | 7.1 | 13.1% | -24.7% | 0.0%
COc1ccc(Cc2noc(CN3CCCN(Cc4ccc(F)cc4)CC3)n2)cc1OC | -0.6% | -13.7 | ? | -0.2% | 7.6%
COc1cc(NC(=O)C2CSC3(C)CCC(=O)N23)c(OC)cc1Cl (stereo unspecified) | 3.4% | -0.7 | 6.3% | 7.7% | 5.4%
Cc1cccc(-n2ncc3c(Nc4ccc(C)c(Cl)c4)ncnc32)c1 | · | · | 18.4µM* | 18.4µM* | ·
Cc1ccc(Cn2c(=O)n(Cc3ccco3)c(=O)c3oc4ccccc4c32)cc1 | · | · | -9.6% | -6.1% | ·
COc1ccc(OC)c(NC(=O)C(=O)NCCC2=CCCCC2)c1 | 18.7% | -3.2 | ? | ? | 23.1%
CC(=O)c1ccc2c(c1)c(C#N)c1ccccc1[n+]2[O-] | -4.6% | 7.2 | 18.4µM* | 13µM* | -6.4%
O=C(NCCc1ccccc1)c1ccc2c(c1)N(Cc1ccc(Cl)cc1)C(=O)c1ccccc1S2(=O)=O | · | · | 23.1µM* | 14.6µM* | ·
NC(=O)CCCn1c(C(=O)c2ccc(Cl)cc2)c2ccc([N+](=O)[O-])cc2[n+]1[O-] | -25.4% | -10.1 | 8.2µM* | 3.66µM* | -12.3%
SMILES | HT1080-NT tox | IL-1B inflam inh | TDP1 cell noCPT | TDP1 cell CPT | HT1080 IDH1KD tx
C=C(C)COc1ccc(-c2[nH]ncc2-c2ccc(Br)cc2)c(O)c1 | 14.6µM* | -100.5* | 5.17µM* | 4.61µM* | 23.1µM*
CCCNC(=O)C1(C)CCN(C(=O)c2sccc2C)C1 (stereo unspecified) | 16.1% | 1.6 | 1.7% | 1.1% | ?
COCCNc1nc(NCc2cnc(C)cn2)c2sccc2n1 | ? | 0.0 | -19.5% | -19.4% | 10.0%
COc1cccc(C(=O)C2CCCN(Cc3cccc(OCCO)c3)C2)c1 (stereo unspecified) | 0.6% | -1.6 | -16.6% | 16.6% | -3.3%
CC(C)OP(=O)(OC(C)C)C(O)c1ccc(N(C)C)cc1 (stereo unspecified) | -1.3% | 5.0 | 0.9% | -16.1% | 7.3%
CCOC(=O)N1c2ccccc2Sc2ccccc21 | -3.3% | 8.4 | ? | -11.0% | -10.8%
C/C(=N\Nc1nc(N)cc(Cl)n1)c1cccc(N)c1 | -2.9% | -2.6 | ? | ? | 23.1%
COc1cc(CNCc2c[nH]c3ccccc23)cc(OC)c1 | ? | -83.8* | 9.2µM* | 5.8µM* | -21.1%
Cc1ccc(S(=O)(=O)CCSc2nc(C)cc(C(F)(F)F)c2C#N)cc1 | ? | -100.9* | ? | ? | ?
Cc1ccc(NC(=O)C(=O)NCC(c2cccnc2)N2CCN(c3ccccc3F)CC2)cc1Cl (stereo unspecified) | · | · | 23.1µM* | 20.6µM* | ·
Cc1nc2c(Br)c(C)nn2c2c1CCC2 | 0.2% | -2.9 | 3.0% | ? | -5.3%
CCCCNC(=O)C(CC)(ONc1ccccc1C(F)(F)F)c1ccccc1OC (stereo unspecified) | -2.4% | ? | 16.4µM* | ? | 2.9%
COc1ccc(-n2cc(C(=O)NCCc3ccc(C)cc3)c3ccccc3c2=O)cc1 | · | · | 20.6µM* | ? | ·
c1cc2cc(-c3c(-c4ccc5c(c4)OCO5)noc3-c3ccsc3)ccc2[nH]1 | -26.3% | -57.2* | 3.16µM*! | ? | ?
CCOC(=O)c1c(C)n(C)c2c(C)cc(O)c(OC(C)=O)c12 | 18.9% | -10.0 | 13µM* | 9.2µM* | 22.1%
COC(=O)c1ccc2c(=O)n(Cc3ccc(C(=O)NCCCN4CCC(C)CC4)cc3)c(=S)[nH]c2c1 | ? | -106.1* | 16.4µM* | 20.6µM* | ?
O=C(NCCC1CCCCN1S(=O)(=O)c1ccc(F)cc1)C(=O)Nc1ccccc1F (stereo unspecified) | -0.1% | 6.9 | 25.9µM* | ? | -2.1%
CSCc1c(C(=O)N2CCCc3ccccc32)oc2ccccc12 | -13.7% | -0.7 | ? | 14.6µM* | -4.3%
COc1ccc(NC(=O)N2CCCC3(CCN(C(=O)c4cc(C(F)(F)F)cc(C(F)(F)F)c4)CC3)C2)cc1 | · | · | -11.1% | -3.1% | ·
